Assay [1] is described as follows: qHTS assay to test for compound auto fluorescence at 535 nm (green) in HEK293 cells (AID 720680). (In general: In qHTS, concentration-response curves come from the screen itself.)
A short description of assay [2]: qHTS assay to test for compound auto fluorescence at 460 nm (blue) in HEK293 cell free culture (AID 720681). The essentials:
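Compounds were added to cell-free DMEM with 10% FBS and fluorescence read directly. The blue channel used 405 nm excitation and 460 nm emission, with triamterene as the reference fluorophore.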

Assay [3] is described as follows: qHTS assay to test for compound auto fluorescence at 590 nm (red) in HEK293 cell free culture (AID 720683). The method in brief:
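Cell-free wells of DMEM with 10% FBS received compound, and intrinsic fluorescence was read at excitation/emission 540/590 nm. Values expressed as equivalence to Rose Bengal sodium.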

Assay [4] in a line: qHTS assay to test for compound auto fluorescence at 590 nm (red) in HepG2 cell free culture (AID 720684). The essentials: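 Auto fluorescence equivalency versus Rose Bengal sodium, red channel Ex/Em 540/590 nm; compounds in cell-free MEM/10% FBS; DMSO vehicle control.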
Assay [5] can be described thus: qHTS assay to test for compound auto fluorescence at 535 nm (green) in HepG2 cell free culture (AID 720686).
Assay [6] in a line: qHTS assay to test for compound auto fluorescence at 460 nm (blue) in HepG2 cells (AID 720687). The essentials:
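HepG2 cells in MEM with 10% FBS, attached overnight at 37 C, were exposed to compound or DMSO for 1 hr at 37 C, 5% CO2. Blue fluorescence was read at 405/460 nm, with triamterene as reference fluorophore.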

Assay [7] addresses Glucocorticoid receptor (Homo sapiens) (UniProt P04150). Nature of the assay: qHTS assay to identify small molecule antagonists of the glucocorticoid receptor (GR) signaling pathway (AID 720692; active = well fitted inhibition curve with a large enough effect in the signal ratio in the repeat runs, not every such curve was filed as active; the % refers to the signal ratio; also: potency is read from the fitted curve at half-maximal effect). The method in brief:
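In a 1536-well cell format, compounds were added 4 h after seeding GR-bla HeLa cells, together with dexamethasone at 5 nM final; reporter activity was measured by FRET-substrate fluorescence following 18 h at 37 C.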

Assay [8] is described as follows: qHTS assay for identifying genotoxic compounds that show differential cytotoxicity against isogenic chicken DT40 cell lines with known DNA damage response pathways - wild type cell line (AID 743012). Also: nearly all actives have a fitted effect of over 60% in size. Also: potency is read from the fitted curve at half-maximal effect. The method in brief: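 Viability of DNA repair-proficient chicken DT40 cells was assessed by CellTiter-Glo luminescence following 40 h compound exposure at 37 C/5% CO2.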

A short description of assay [9]: qHTS assay for identifying genotoxic compounds that show differential cytotoxicity against isogenic chicken DT40 cell lines with known DNA damage response pathways - Rev3 mutant cell line (AID 743014). Also: nearly all actives have a fitted effect of over 55% in size. Also: potency is read from the fitted curve at half-maximal effect.
Assay [10] in a line: qHTS assay for identifying genotoxic compounds that show differential cytotoxicity against isogenic chicken DT40 cell lines with known DNA damage response pathways - Rad54/Ku70 mutant cell line (AID 743015). Also: nearly all actives have a fitted effect of over 60% in size. Also: potency is read from the fitted curve at half-maximal effect.
The nature of assay [11]: qHTS assay to identify small molecule antagonists of the androgen receptor (AR) signaling pathway - cell viability counter screen (AID 743033; also: nearly all actives have a fitted effect of over 45% in size).
Assay [12] is described as follows: qHTS assay to test for compound auto fluorescence at 460 nm (blue) in HepG2 cell free culture (AID 720685). The essentials: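 Cell-free plates of MEM plus 10% FBS received 23 nL compound or DMSO vehicle; blue-channel (405/460 nm) intensity scored against triamterene as reference fluorophore.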
The nature of assay [13]: qHTS assay to identify small molecule antagonists of the glucocorticoid receptor (GR) signaling pathway - cell viability counter screen (AID 720693). Also: nearly all actives have a fitted effect of over 55% in size.
The nature of assay [14]: qHTS assay to identify small molecule antagonists of the androgen receptor (AR) signaling pathway using the MDA cell line - cell viability counter screen (AID 743041; also: nearly all actives have a fitted effect of over 45% in size; also: potency is read from the fitted curve at half-maximal effect). The method in brief:
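Compound exposure lasted 16 h at 37C in MDA-kb2 AR-luc cells stimulated with R1881. Protease-based CellTiter-Fluor reagent was applied for the final 30 min and fluorescence measured.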

Assay [15] addresses Glucocorticoid receptor (Homo sapiens) (UniProt P04150). The assay is described as follows: qHTS assay to identify small molecule agonists of the glucocorticoid receptor (GR) signaling pathway (AID 720691; active = well fitted activation curve with a large enough effect in the signal ratio in the repeat runs, not every such curve was filed as active; the % refers to the signal ratio). The method in brief: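 Compounds in DMSO, alongside positive controls, were added to GR-bla HeLa reporter cells and incubated 18 h at 37 C; GRE-driven beta-lactamase was detected by fluorescence after 2 h with FRET substrate at room temperature.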

This passage reports outcome and Potency results from PubChem BioAssay (Tox21).

Where “and” joins values, the source holds several entries; their conditions need not be identical. Identical values can stand only once. Results filed as inconclusive are left out. More than one record can exist for a structure, and the calls need not agree. Calls of active or inactive are those of the source. Unless noted, calls follow the shape of the dose curve; as a rule, active = well fitted curve in the direction sought with a large enough effect in the repeat runs; inconclusive = weak or mixed curves; inactive = no such curve, though single readings can be large; an effect the other way counts as inactive or inconclusive.

Sequence of Glucocorticoid receptor (Homo sapiens) (P04150 whole entry, looked up): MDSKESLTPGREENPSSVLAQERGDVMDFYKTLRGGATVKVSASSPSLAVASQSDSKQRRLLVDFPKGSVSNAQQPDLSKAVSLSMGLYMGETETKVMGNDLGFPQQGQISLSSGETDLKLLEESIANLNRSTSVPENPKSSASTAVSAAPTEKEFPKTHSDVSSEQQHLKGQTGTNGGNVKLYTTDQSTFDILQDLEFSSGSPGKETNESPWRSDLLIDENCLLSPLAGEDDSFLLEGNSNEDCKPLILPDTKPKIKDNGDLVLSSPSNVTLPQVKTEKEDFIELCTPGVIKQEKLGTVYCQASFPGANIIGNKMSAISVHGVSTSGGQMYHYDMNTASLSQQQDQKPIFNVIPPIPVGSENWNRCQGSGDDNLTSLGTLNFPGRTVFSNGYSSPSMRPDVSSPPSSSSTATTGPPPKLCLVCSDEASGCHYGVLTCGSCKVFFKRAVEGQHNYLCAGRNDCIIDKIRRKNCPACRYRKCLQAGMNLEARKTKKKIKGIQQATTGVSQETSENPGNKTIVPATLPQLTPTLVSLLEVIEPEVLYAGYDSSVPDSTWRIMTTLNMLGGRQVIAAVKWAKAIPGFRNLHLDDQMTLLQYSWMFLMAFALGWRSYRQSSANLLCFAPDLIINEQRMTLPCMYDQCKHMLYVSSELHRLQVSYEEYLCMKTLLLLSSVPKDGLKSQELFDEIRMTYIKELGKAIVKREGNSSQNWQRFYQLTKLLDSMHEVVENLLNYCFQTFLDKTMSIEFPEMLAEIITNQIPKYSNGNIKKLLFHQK

`Cc1c(C)c2c(c(C)c1OC(=O)CCC(=O)OCCO)CC[C@@](C)(CCC[C@H](C)CCC[C@H](C)CCCC(C)C)O2`: the molecule was classed as inactive in assay [1], in [3], in [4] and in assay [5]. In addition, the Potency entry in assay [2], in assay [6] and in assay [11] was “inactive” each time. Also, the Potency in assay [7] was 19 µM (active); in [8], 11.9 µM (active); in [9] it was 10.6 µM (active); in [10], 11.9 µM (active).

As for `OCCOCC#CCOCCO`, the molecule was classed as inactive in assay [1], in [3], in assay [4] and in assay [5]. Besides, the Potency result in assay [2], in assay [12], in assay [6], in [13], in assay [8] and in assay [9] was “inactive” in each case. Also, the Potency result in assay [10], in assay [11] and in [14] was “inactive” each time.

With `Cc1cc(O)ccc1O`, the molecule was classed as inactive in assay [1], in assay [3], in [4] and in [5]. For the same molecule, the Potency result in assay [2], in [12], in [6], in assay [8], in assay [9] and in [10] was “inactive” in each case. The Potency result in assay [11] and in assay [14] was “inactive” each time.

Consider `CCC(C)(C)OC`, for which the molecule was called inactive in [1], in assay [3], in [4] and in assay [5]. In addition, the Potency entry in [2], in [6], in assay [15], in [7], in assay [13] and in [8] was “inactive” in each case. In addition, the Potency entry in assay [9], in [10], in [11] and in assay [14] was “inactive” throughout.

For the molecule `CC1=C(Br)C(=O)C(Br)=C/C1=C(/c1ccccc1S(=O)(=O)O)c1cc(Br)c(O)c(Br)c1C`, the molecule was classed as inactive in assay [1], in [3] and in assay [5]. The Potency result in assay [2], in assay [12], in assay [6], in [15], in assay [7] and in assay [13] was “inactive” in each case. Besides, the Potency is 20.8 µM (active) in [8], 20.8 µM (active) in [9], 20.8 µM (active) in assay [10] and 41.5 µM (active) in assay [14].

On to `CCCCCC[C@@H](O)C/C=C\CCCCCCCC(=O)O`, for which the call in [1], in assay [3], in assay [4] and in assay [5] was inactive. Also, the Potency entry in assay [2], in assay [12], in assay [6], in assay [15], in assay [7] and in [9] was “inactive” each time. Moreover, the Potency entry in assay [11] and in assay [14] was “inactive” throughout. Further, the Potency entry in assay [8] is “inactive and 29.8 µM (active)”; in assay [10], “inactive and 23.7 µM (active) and 48.6 µM (active)”.

As to `COc1cc(C(=O)NCCCCCC(=O)O)cc(OC)c1OC`, the call in [1], in assay [3], in assay [4] and in assay [5] was inactive. Moreover, the Potency result in assay [2], in [12], in [6], in [15], in assay [7] and in [13] was “inactive” each time. The Potency result in assay [8], in assay [10], in [11] and in assay [14] was “inactive” in each case.

Turning to `CC1=C(CC=O)C(C)(C)CCC1`, the result in [1], in assay [3], in assay [4] and in [5] was inactive. Also, the Potency result in [2], in assay [12], in assay [6], in [13], in assay [11] and in assay [14] was “inactive” in each case. Also, the Potency in assay [8] is 54.5 µM (active); in assay [10] it was 24.3 µM (active).

As to `Brc1cc(Br)c(Oc2cc(Br)c(Br)cc2Br)cc1Br`, the result in [1], in assay [3], in [4] and in assay [5] was inactive. Further, the Potency entry in assay [2], in [12], in assay [6], in assay [8] and in [14] was “inactive” in each case.

On to `O=C1c2ccccc2C(=O)N1CCc1noc(-c2ccc(CN3CCCCCC3)s2)n1`, for which the molecule was called inactive in assay [1], in assay [3], in assay [4] and in assay [5]. Further, the Potency result in assay [2], in assay [12], in assay [6] and in assay [14] was “inactive” each time. The Potency in assay [8] was 49.9 µM (active); in assay [9] it was 39.7 µM (active); in assay [10] it was 39.7 µM (active).
